The text below walks through data of PubChem BioAssay (EPA / NIEHS).

Molecules are shown by their SMILES. Active and inactive are the calls of the source. Rule for the calls: active = hit-call score of the fitted dose curve at least 0.9, where 1 is the maximum; inactive = score below 0.9.

The AC50 is the midpoint of the concentration-response curve, whichever way the signal moves.

A short description of experiment [1]: ATG_PXRE_CIS: Attagene CIS-FACTORIAL HepG2 Assay for human Pregnane X Receptor Element (PXRE) (AID 2282957). The settings on record: HepG2 Attagene CIS-FACTORIAL PXRE reporter, mRNA; actives raise or lower the signal. Put shortly:
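HepG2 cells transiently transfected with cis-element-driven multiplexed reporter units; after 24 h chemical exposure, reporter mRNA measured by RT-PCR, 6-FAM labelling, HpaI digestion and capillary electrophoresis. Bidirectional fitting relative to DMSO.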

A short description of experiment [2]: ATG_PPRE_CIS: Attagene CIS-FACTORIAL HepG2 Assay for human Peroxisome Proliferator-activated Response Element (PPRE) (AID 2282958). The settings on record: HepG2 PPRE cis-element reporter, Attagene transcription factor profiling; actives raise or lower the signal. Put shortly: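 Measured endpoint: PPRE-controlled reporter mRNA, detected by RT-PCR and capillary electrophoresis fluorescence, from transiently transfected HepG2 cells 24 h after dosing. Curves fitted in both directions using DMSO baseline.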

Experiment [3] can be described thus: ATG_RORE_CIS: Attagene CIS-FACTORIAL HepG2 Assay for human RAR-related Orphan Receptor Element (RORE) (AID 2282959). The settings on record: HepG2 Attagene cis-factorial RORE reporter, mRNA; actives raise or lower the signal. Put shortly:
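Transiently transfected HepG2 reporter cells were treated 24 h. Reporter transcripts were detected by RT-PCR and capillary electrophoresis, with bidirectional fitting against DMSO.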

Experiment [4] in a line: ATG_Sox_CIS: Attagene CIS-FACTORIAL HepG2 Assay for human SRY-box transcription factor (SOX) (AID 2282960). The settings on record: HepG2 Attagene cis-factorial SOX reporter, mRNA; actives raise or lower the signal. Put shortly: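 Gain- or loss-of-signal endpoint, fitted bidirectionally with DMSO as negative control. Based on reporter mRNA from transfected HepG2 cells harvested 24 h post-treatment and quantified via RT-PCR and capillary electrophoresis.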

In experiment [5] the target is Transcription factor Sp1 (Homo sapiens) (UniProt P08047). Nature of the experiment: ATG_Sp1_CIS: Attagene CIS-FACTORIAL HepG2 Assay for human Specificity Protein 1 (Sp1) (AID 2282961). The settings on record: HepG2 Sp1 cis-reporter transcription, actives raise or lower the signal. Put shortly: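 Endpoint reflects endogenous Sp1 transcriptional activity, not an exogenous fusion protein: HepG2 cells with transfected cis-regulated reporters, 24 h dosing, RT-PCR/capillary electrophoresis mRNA read-out, DMSO-normalised bidirectional fit.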
Chain of Transcription factor Sp1 (Homo sapiens) (P08047 whole entry, looked up, the tested form may be a part): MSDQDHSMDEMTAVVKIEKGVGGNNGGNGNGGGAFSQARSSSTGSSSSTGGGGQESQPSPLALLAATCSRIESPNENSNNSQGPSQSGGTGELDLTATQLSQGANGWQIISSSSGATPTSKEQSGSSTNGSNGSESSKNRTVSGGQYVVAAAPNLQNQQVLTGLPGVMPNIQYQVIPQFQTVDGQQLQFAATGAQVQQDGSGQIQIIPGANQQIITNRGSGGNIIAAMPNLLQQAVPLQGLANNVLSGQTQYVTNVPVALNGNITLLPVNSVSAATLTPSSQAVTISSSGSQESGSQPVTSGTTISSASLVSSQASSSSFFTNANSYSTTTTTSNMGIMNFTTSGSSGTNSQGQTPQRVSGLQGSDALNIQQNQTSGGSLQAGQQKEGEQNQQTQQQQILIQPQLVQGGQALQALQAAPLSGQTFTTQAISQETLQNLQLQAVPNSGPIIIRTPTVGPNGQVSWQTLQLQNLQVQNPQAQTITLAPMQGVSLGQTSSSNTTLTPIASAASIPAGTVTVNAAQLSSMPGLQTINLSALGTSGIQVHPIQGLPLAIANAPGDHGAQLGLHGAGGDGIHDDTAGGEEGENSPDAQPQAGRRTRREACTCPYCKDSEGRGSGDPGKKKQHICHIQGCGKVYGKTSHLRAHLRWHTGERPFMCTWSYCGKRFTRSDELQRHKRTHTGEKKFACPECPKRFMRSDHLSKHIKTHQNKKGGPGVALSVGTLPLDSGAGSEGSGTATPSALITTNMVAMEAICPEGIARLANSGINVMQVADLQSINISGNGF

Experiment [6] can be described thus: ATG_SREBP_CIS: Attagene CIS-FACTORIAL HepG2 Assay for human Sterol Regulatory Element Binding (SREBP) (AID 2282962). The settings on record: HepG2 Attagene cis-factorial SREBP reporter, mRNA; actives raise or lower the signal. Put shortly: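 HepG2 cells transiently transfected with multiplexed cis-element reporter units report endogenous transcription factor activity. After 24 h of chemical exposure, reporter mRNA was quantified by RT-PCR, 6-FAM labelling, HpaI digestion and capillary electrophoresis; bidirectional fits used DMSO as baseline.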

The target in experiment [7] is Signal transducer and activator of transcription 3 (Homo sapiens) (UniProt P40763). Nature of the experiment: ATG_STAT3_CIS: Attagene CIS-FACTORIAL HepG2 Assay for human Signal Transducer and Activator of Transcription 3 (STAT3) (AID 2282963). The settings on record: HepG2, Attagene cis-factorial STAT3 reporter transcription; actives raise or lower the signal. Put shortly: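 HepG2 cells transiently transfected with cis-element-driven multiple reporter transcription units; after 24 h chemical exposure, reporter mRNA measured by RT-PCR, 6-FAM primer-extension labelling, HpaI digestion and capillary electrophoresis. Bidirectional fitting versus DMSO baseline.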
Chain of Signal transducer and activator of transcription 3 (Homo sapiens) (P40763 whole entry, looked up): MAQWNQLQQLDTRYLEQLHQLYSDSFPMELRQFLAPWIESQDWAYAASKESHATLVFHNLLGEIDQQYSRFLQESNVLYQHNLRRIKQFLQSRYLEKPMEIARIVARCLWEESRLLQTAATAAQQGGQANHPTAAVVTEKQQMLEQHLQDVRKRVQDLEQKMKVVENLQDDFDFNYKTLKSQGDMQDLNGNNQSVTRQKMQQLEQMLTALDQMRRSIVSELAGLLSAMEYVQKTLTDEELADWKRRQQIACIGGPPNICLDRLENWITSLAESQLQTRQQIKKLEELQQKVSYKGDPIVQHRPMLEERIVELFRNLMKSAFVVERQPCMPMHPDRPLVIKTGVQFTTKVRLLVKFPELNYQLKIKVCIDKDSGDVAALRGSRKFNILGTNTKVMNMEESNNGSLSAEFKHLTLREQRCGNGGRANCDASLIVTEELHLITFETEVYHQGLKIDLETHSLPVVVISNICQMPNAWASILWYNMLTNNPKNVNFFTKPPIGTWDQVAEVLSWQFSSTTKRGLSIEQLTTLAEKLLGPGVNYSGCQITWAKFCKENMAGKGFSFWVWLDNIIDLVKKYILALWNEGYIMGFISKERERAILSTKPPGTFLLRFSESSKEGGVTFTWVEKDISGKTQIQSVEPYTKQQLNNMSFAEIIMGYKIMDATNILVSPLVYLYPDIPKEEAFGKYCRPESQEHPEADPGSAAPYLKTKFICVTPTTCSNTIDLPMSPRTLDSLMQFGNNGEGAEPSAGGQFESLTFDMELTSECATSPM

The nature of experiment [8]: ATG_TA_CIS: Attagene CIS-FACTORIAL HepG2 Assay for human TA Basal Promoter (AID 2282964). The settings on record: HepG2 Attagene CIS-factorial TA basal promoter reporter; actives raise or lower the signal. The method in brief:
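Background-control readout: TA basal promoter reporter mRNA, fitted in both directions relative to DMSO. Measured by RT-PCR and capillary electrophoresis 24 hours after treating HepG2 human liver cells transiently carrying multiplexed cis-regulated reporter constructs.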

The nature of experiment [9]: ATG_TCF_b_cat_CIS: Attagene CIS-FACTORIAL HepG2 Assay for human T-Cell-Factor with beta-catenin (TCF/b-cat) (AID 2282965). The settings on record: HepG2 TCF/beta-catenin cis-reporter transcription, actives raise or lower the signal. Put shortly:
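In this cis-format system, transfected HepG2 cells report endogenous transcription factor activity. Readout after 24 h exposure is reporter transcript abundance from RT-PCR and capillary electrophoresis, analysed for gain or loss of signal versus DMSO.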

Experiment [10] can be described thus: ATG_TAL_CIS: Attagene CIS-FACTORIAL HepG2 Assay for human TAL Basal Promoter (AID 2282966).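 Note: background control endpoint measuring basal TAL promoter reporter mRNA not a specific factor.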 The settings on record: HepG2 Attagene cis-factorial TAL promoter reporter; actives raise or lower the signal. The method in brief:
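HepG2 cells transiently transfected with multiplexed cis-promoter reporter units, dosed 24 h. Reporter mRNA quantified by RT-PCR, 6-FAM labelling, HpaI digestion and capillary electrophoresis; TAL basal promoter serves as background control, fitted bidirectionally versus DMSO.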

With `CSCCC=O`, in experiment [1], the AC50 was 10.9 µM (active). Also, the outcome in experiment [2], in [3], in [4], in [5], in experiment [6] and in experiment [7] was inactive. Moreover, the outcome in [8], in experiment [9] and in experiment [10] was inactive.
Regarding `CC(C)CCOC(=O)c1ccccc1`, the result in experiment [1], in experiment [2], in experiment [3], in experiment [4], in experiment [5] and in [6] was inactive. The outcome in experiment [7], in [8], in experiment [9] and in [10] was inactive.
On to `Cc1cccc(Nc2ccccc2)c1`, for which the AC50 was 26.6 µM (active) in experiment [1], 127 µM (active) in [5] and 100 µM (active) in experiment [6]. Besides, the compound was classed as inactive in experiment [2], in experiment [3], in [4], in [7], in experiment [8] and in experiment [9]. Besides, in [10], the compound was classed as inactive.
Take `C[C@H]1C[C@@H](O)CC(C)(C)C1`: the AC50 in experiment [1] is 68.4 µM (active). For the same compound, the outcome in experiment [2], in experiment [3], in experiment [4], in [5], in [7] and in [8] was inactive. The compound was classed as inactive in experiment [9] and in experiment [10].
Turning to `COc1ccc(OC)c(N=Nc2c(O)ccc3ccccc23)c1`, the AC50 in experiment [1] was 3.46 µM (active). Further, the result in [2], in experiment [3], in [4], in experiment [5], in [7] and in [8] was inactive. Also, the call in experiment [9] and in experiment [10] was inactive.
For `C=C(CC(=O)O)C(=O)O`, the compound was called inactive in [1], in experiment [2], in [3], in [4], in experiment [5] and in experiment [7]. Besides, the compound was classed as inactive in [8], in experiment [9] and in experiment [10].
For `O=C1OC2(c3ccccc31)c1ccc(O)c(Br)c1Oc1c2ccc(O)c1Br`, the AC50 in experiment [1] was 15.9 µM (active). Further, the outcome in [2], in experiment [3], in experiment [4], in experiment [5], in experiment [6] and in experiment [7] was inactive. Besides, the outcome in experiment [8], in [9] and in [10] was inactive.
Regarding `Nc1ccc(N)c2c1C(=O)c1ccccc1C2=O`, the result in experiment [1], in experiment [3], in experiment [4], in experiment [5], in [6] and in experiment [7] was inactive. In addition, the call in [9] and in experiment [10] was inactive. In addition, the half-maximal activity concentration (AC50) in experiment [2] was 4.05 µM (active).
As for `ON=C1CCCCC1`, the compound was called inactive in experiment [1], in [2], in experiment [3], in experiment [4], in experiment [5] and in [7]. The outcome in experiment [8], in experiment [9] and in experiment [10] was inactive.
For the compound `COC(=O)Nc1ccc(Cl)c(Cl)c1`, the concentration at half-maximal activity (AC50) is 100 µM (active) in [1] and 26.4 µM (active) in experiment [9]. Also, the result in experiment [2], in experiment [3], in experiment [4], in experiment [5], in [6] and in [7] was inactive. The compound was called inactive in [8] and in [10].
`O=CN1CCOCC1`: the compound was called inactive in [1], in experiment [2], in experiment [3], in experiment [4], in [5] and in experiment [6]. The compound was classed as inactive in [7], in experiment [9] and in experiment [10].
For the compound `CCC(C)=O`, the compound was classed as inactive in [1], in experiment [2], in experiment [3], in experiment [4], in experiment [5] and in experiment [7]. Besides, the compound was called inactive in [8], in [9] and in experiment [10].
Consider `CCCN(CCC)S(=O)(=O)c1ccc(C(=O)O)cc1`, for which the concentration at half-maximal activity (AC50) in experiment [1] was 27.3 µM (active). For the same compound, the compound was classed as inactive in [2], in experiment [3], in experiment [4], in experiment [5], in [7] and in experiment [8]. For the same compound, the outcome in experiment [9] and in experiment [10] was inactive.
In the case of `CCCCCCCCCC(=O)OC`, the result in experiment [1], in experiment [2], in [3], in experiment [4], in experiment [5] and in [7] was inactive. For the same compound, the call in experiment [8], in experiment [9] and in experiment [10] was inactive.
As for `CC1CC(O)CC(C)(C)C1` (centres undefined), the call in experiment [1], in [2], in experiment [3], in [4], in experiment [5] and in experiment [6] was inactive. Besides, the compound was classed as inactive in experiment [7], in [9] and in experiment [10].
`Cc1ccc(N)c(S(=O)(=O)O)c1`: the compound was classed as inactive in [1], in experiment [2], in experiment [3], in experiment [4], in experiment [5] and in [6]. For the same compound, the compound was called inactive in experiment [7], in experiment [9] and in experiment [10].
With `OCc1cccc(Oc2ccccc2)c1`, the concentration at half-maximal activity (AC50) in experiment [1] was 27.4 µM (active). In addition, the outcome in experiment [2], in [3], in experiment [4], in [5], in experiment [7] and in [8] was inactive. In addition, the result in experiment [9] and in experiment [10] was inactive.
With `CC(=O)c1ccccn1`, the compound was called inactive in experiment [1], in [2], in experiment [3], in [4], in experiment [5] and in [6]. In addition, the outcome in experiment [7], in experiment [9] and in experiment [10] was inactive.
With `CCCCCCOC(=O)C(C)C`, the outcome in experiment [1], in experiment [2], in [3], in experiment [4], in [5] and in [6] was inactive. The compound was called inactive in [7], in experiment [8], in experiment [9] and in experiment [10].
Turning to `COc1ccc(CCO)cc1`, the outcome in experiment [1], in experiment [2], in [3], in experiment [4], in experiment [5] and in [6] was inactive. The call in experiment [9] and in [10] was inactive. Further, in [7], the concentration at half-maximal activity (AC50) was 179 µM (active).
In the case of `IC(I)I`, the concentration at half-maximal activity (AC50) in experiment [1] is 5.98 µM (active). Besides, the compound was called inactive in experiment [2], in [3], in [4], in experiment [5], in experiment [7] and in experiment [8]. Besides, the result in [9] and in experiment [10] was inactive.
Turning to `CCCC(=O)c1ccccc1`, the compound was classed as inactive in experiment [1], in experiment [2], in experiment [3], in experiment [4], in experiment [5] and in [6]. The compound was called inactive in [7], in experiment [9] and in experiment [10].
As to `NC(=S)NNC(N)=S`, the call in [1], in experiment [2], in [3], in [4], in [5] and in experiment [6] was inactive. Besides, the result in [7], in experiment [9] and in experiment [10] was inactive.
On to `Cc1ccc(-c2ccccc2)cc1`, for which the AC50 in experiment [1] was 27.3 µM (active). Moreover, the compound was called inactive in experiment [2], in experiment [3], in experiment [4], in experiment [5], in experiment [6] and in experiment [7]. In addition, the result in [9] and in [10] was inactive.
In the case of `C=CC(C)C#N` (centres undefined), the result in experiment [1], in experiment [2], in experiment [3], in experiment [4], in [5] and in experiment [7] was inactive. The compound was classed as inactive in [8], in experiment [9] and in experiment [10].
Consider `CC(C)=CCCC(C)CCOC=O` (centres undefined), for which the AC50 in experiment [1] is 100 µM (active). For the same compound, the compound was called inactive in experiment [2], in [3], in experiment [4], in [5], in experiment [7] and in experiment [8]. Also, the result in experiment [9] and in [10] was inactive.
Consider `CC1(C)CCC[C@]2(C)[C@H]3CCO[C@]3(C)CC[C@@H]12`, for which the AC50 was 7.46 µM (active) in [1] and 100 µM (active) in [3]. Moreover, the result in experiment [2], in [4], in [5], in [7], in experiment [8] and in experiment [9] was inactive. Besides, the result in experiment [10] was inactive.
